This note sets out measurements from PubChem BioAssay (Tox21).

The structures appear in SMILES notation. Several values for one entry are separate records, joined by “and”; a condition that tells them apart may be missing. Equal entries are not always repeated. Unmarked numbers belong to inactive results. Records with an inconclusive call do not appear. Activity calls are given as the source filed them. Unless noted, calls come from the whole dose curve; as a rule, active = well fitted curve in the direction sought with a large enough effect in the repeat runs; inconclusive = weak or mixed curves; inactive = no such curve, though single readings can be large; an effect the other way counts as inactive or inconclusive.

Assay [1] addresses Progesterone receptor (Homo sapiens) (UniProt P06401). In words: qHTS assay to identify small molecule agonists of the progesterone receptor (PR) signaling pathway (AID 1346784; calls by dose curve; note: % is set by controls: 0 for no effect and ±100 for the full control effect; nearly all actives have a fitted effect of over 30% in size). In short, it runs like this: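 PR-UAS-bla HEK 293T cells carrying a UAS-driven beta-lactamase reporter were seeded in medium with 2% charcoal-stripped FBS, preincubated 6 hr at 37C, then exposed to compounds in DMSO for 16 hr; agonism was read by LiveBLAzer B/G FRET fluorescence.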
On the technique in general: In qHTS, concentration-response curves come from the screen itself.

Assay [2] shares this target. In words: qHTS assay to identify small molecule antagonists of the progesterone receptor (PR) signaling pathway (AID 1346795; active = well fitted inhibition curve with a large enough effect in the signal ratio in the repeat runs, not every such curve was filed as active; the % refers to the signal ratio; note: potency is the fitted concentration of half-maximal effect). In short, it runs like this:
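PR-UAS-bla HEK293T cells carrying a UAS-driven beta-lactamase reporter were plated in medium with 2% charcoal-stripped FBS and rested 6 hr at 37C. Compounds were added with 1 nM R5020 (final) for 16 hr, then FRET substrate loaded 2 hr at room temperature.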

A short description of assay [3]: qHTS assay to identify small molecule antagonists of the progesterone receptor (PR) signaling pathway - cell viability counter screen (AID 1346798). Note: nearly all actives have a fitted effect of over 50% in size. Note: potency is the fitted concentration of half-maximal effect. The essentials:
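PR-UAS-bla HEK293T cells in medium with 2% charcoal-stripped FBS were treated with compounds plus R5020 for 16 hr at 37C. Cell viability was then read by CellTiter-Glo luminescence after 30 min at room temperature in the same wells.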

Assay [4] can be described thus: qHTS assay to identify small molecule antagonists of the TGF-beta/Smad signaling pathway - cell viability counter screen (AID 1346824). Note: % is set by controls: 0 for no effect and ±100 for the full control effect; nearly all actives have a fitted effect of over 50% in size. In short, it runs like this:
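SBE-bla HEK 293T cells, incubated overnight, then compound plus 0.25 ng/mL TGF-beta1 (stock added) for 5 hr at 37 C. Viability was read in the same wells by CellTiter-Glo luminescence after 30 min at room temperature.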

The nature of assay [5]: qHTS assay to identify small molecule agonists of the TGF-beta/Smad signaling pathway - cell viability counter screen (AID 1346829). Note: top concentration of the series differs between compounds; % is set by controls: 0 for no effect and ±100 for the full control effect; nearly all actives have a fitted effect of over 45% in size. The essentials:
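CellTiter-Glo luminescence readout; SBE-bla HEK 293T cells, overnight plating, compound 5 hr at 37 C/5% CO2, then bla substrate 2 hr RT, then CellTiter-Glo 30 min RT.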

In assay [6] the target is Thyrotropin-releasing hormone receptor (Homo sapiens) (UniProt P34981). In words: qHTS assay to identify small molecule antagonists of the thyrotropin-releasing hormone receptor (TRHR) signaling pathway (AID 1346877; active = well fitted inhibition curve with a large enough effect in the repeat runs, not every such curve was filed as active; note: series mostly up to about 51 µM; % is set by controls: 0 for no effect and ±100 for the full control effect). In short, it runs like this: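 Cells (TRHR-HEK293) are plated and kept 18 h at 37 °C/5% CO2. A calcium-sensitive dye is added for 2 h, compound follows for 5 min at room temperature, and TRH is then given at 1 nM final.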

For assay [7] the target is unchanged. In words: qHTS assay to identify small molecule agonists of the thyrotropin-releasing hormone receptor (TRHR) signaling pathway (AID 1346891; calls by dose curve; note: series mostly up to about 58 µM; % is set by controls: 0 for no effect and ±100 for the full control effect). In short, it runs like this: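 TRHR-expressing HEK293 cells were plated 18 h at 37 °C/5% CO2, loaded with calcium dye 2 h at 37 °C, then given compound in DMSO; fluorescence was read kinetically for 3 min at 1 s intervals.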

The nature of assay [8]: Caspase-3/7 induction in CHO-K1 cells by small molecules, qHTS assay (AID 1346980). Note: % is set by controls: 0 for no effect and ±100 for the full control effect; nearly all actives have a fitted effect of over 15% in size. In short, it runs like this: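 Wild-type CHO-K1 cells exposed to compounds for 17hr at 37 C, 5% CO2. Caspase-3/7 activity then measured by Caspase-Glo 3/7 luminescence after 30min at room temperature.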
A short description of assay [9]: Caspase-3/7 induction in HepG2 cells by small molecules, qHTS cell viability counter screen (AID 1346981). Note: nearly all actives have a fitted effect of over 30% in size. Note: potency is the fitted concentration of half-maximal effect. In short, it runs like this: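 Steps: seed 2,000 HepG2 cells per well; incubate 5 hr at 37 C; pin-add compounds in DMSO; incubate 16 hr; add CellTiter-Fluor; after 1 hr at 37 C and 5% CO2, read fluorescence.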
Assay [10] concerns the target Nuclear receptor subfamily 1 group I member 2 (Homo sapiens) (UniProt O75469). Briefly: Human pregnane X receptor (PXR) small molecule agonists, qHTS assay (AID 1346982). For activation: % is set by controls: 0 for no effect and ±100 for the full control effect. Note: nearly all actives have a fitted effect of over 35% in size. Note: potency is the fitted concentration of half-maximal effect. The essentials:
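Agonist mode qHTS: PXR-Luc HepG2 cells plated 5 hr before DMSO-dissolved compounds were pinned in, cultured 24 hr at 37 C, 5% CO2; ONE-Glo luminescence readout.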

Assay [11] has as its target Cytochrome P450 2D6 (Homo sapiens) (UniProt P10635). In words: Cytochrome P450 Family 2 Subfamily D Member 6 (CYP2D6) small molecule antagonists: luciferase reporter qHTS assay (AID 1671196). Note: nearly all actives have a fitted effect of over 50% in size. Note: potency is the fitted concentration of half-maximal effect. The essentials:
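P450-Glo format: CYP2D6 converts a proluciferin substrate to luciferin in an NADPH-driven reaction lasting 1 h at room temperature. Light output, proportional to CYP2D6 activity, reflects interference by test chemicals.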

Assay [12] can be described thus: qHTS assay to identify small molecule agonists of the estrogen receptor alpha (ER-alpha) signaling pathway in the presence of an antagonist - cell viability counter screen (AID 1259386).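 Note: series mostly up to about 92 µM; cells exposed to compounds for 22 h at 37 °C before the viability read; % is set by controls: 0 for no effect and ±100 for the full control effect; nearly all actives have a fitted effect of over 30% in size.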 In short, it runs like this:
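Cells are starved of estrogens for 5 days in charcoal-stripped serum, seeded for 24hr and co-treated with ICI-182,780 (10.0nM final) and test compounds. After 22hr at 37C, viability is read as CellTiter-Fluor fluorescence.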

Assay [13] in a line: Human pregnane X receptor (PXR) small molecule agonists, qHTS cell viability counter screen (AID 1346977). Note: nearly all actives have a fitted effect of over 50% in size. Note: potency is the fitted concentration of half-maximal effect. The essentials: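 PXR-Luc HepG2 cells in medium with 5% charcoal-stripped FBS were pre-incubated 5hr, then exposed to compounds for 24hr at 37C. Viability was read in the same wells by CellTiter-Fluor fluorescence, reagent added after 23hr with a 1hr incubation.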
Assay [14] is described as follows: Caspase-3/7 induction in CHO-K1 cells by small molecules, qHTS cell viability counter screen (AID 1346979). Note: potency is the fitted concentration of half-maximal effect; nearly all actives have a fitted effect of over 35% in size. In short, it runs like this:
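Wild-type CHO-K1 cells were seeded at 1,500 per well, rested 5hr at 37 C, then exposed to compounds in DMSO. After 16hr, CellTiter-Fluor reagent was added and fluorescence read 1hr later as the viability measure.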

The target in assay [15] is Nuclear receptor subfamily 1 group I member 2 (Homo sapiens) (UniProt O75469). In words: Human pregnane X receptor (PXR) activation by small molecules, qHTS assay (AID 1346985). Note: potency is the fitted concentration of half-maximal effect; nearly all actives have a fitted effect of over 40% in size. The essentials:
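DPX-2 cells (HepG2 co-transfected with a PXR response element and a CYP3A4-promoter luciferase construct) were seeded at 2,000 per well, rested 5 hr at 37C, then exposed to DMSO-dissolved compounds for 24 hr. Activation was read as luciferase luminescence.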

Assay [16] in a line: Caspase-3/7 induction in HepG2 cells by small molecules, qHTS assay (AID 1346978). Note: nearly all actives have a fitted effect of over 15% in size. Note: potency is the fitted concentration of half-maximal effect. The essentials:
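Wild-type HepG2 cells, 2,000/well, settled 5 hr at 37 C and 5% CO2, then compound-treated for 17 hr; caspase-3/7 activity read by luminescent Caspase-Glo 3/7 after 30 min at room temperature.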

The nature of assay [17]: qHTS assay to identify small molecule agonists of the progesterone receptor (PR) signaling pathway - cell viability counter screen (AID 1346799; calls by dose curve; note: nearly all actives have a fitted effect of over 45% in size; note: potency is the fitted concentration of half-maximal effect). The essentials: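 PR-UAS-bla HEK293T cells, 3,000 per well in medium with 2% charcoal-stripped FBS, were preincubated 6 hr at 37C, then exposed to compounds for 16 hr; viability was read as CellTiter-Glo luminescence after 30 min at room temperature.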

A short description of assay [18]: qHTS assay to identify small molecule agonists of the TGF-beta/Smad signaling pathway (AID 1346859; active = well fitted activation curve with a large enough effect in the signal ratio in the repeat runs, not every such curve was filed as active; the % refers to the signal ratio; note: potency is the fitted concentration of half-maximal effect; for activation: series mostly up to about 77 µM; % is set by controls: 0 for no effect and ±100 for the full control effect). In short, it runs like this:
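HEK 293T cells stably carrying a beta-lactamase reporter driven by the Smad binding element were seeded overnight, exposed to DMSO-dissolved compounds for 5 hr at 37 C, 5% CO2, then loaded with FRET substrate for 2 hr at room temperature.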

Assay [19] has as its target Nuclear receptor subfamily 1 group I member 2 (Rattus norvegicus) (UniProt Q9R1A7). In words: Rat pregnane X receptor (rPXR) activation by small molecules, qHTS assay (AID 1346983). Note: % is set by controls: 0 for no effect and ±100 for the full control effect; nearly all actives have a fitted effect of over 20% in size. The conditions noted are these: rPXR luciferase reporter cells, One-Glo luminescence, 24 h; hits give high values. In short, it runs like this: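 Cell-based rPXR activation assay: rPXR cells, 2,000 per well, rested 5hr at 37 C, then exposed to compounds in DMSO for 24 hr at 37 C. Luciferase activity read by One-Glo luminescence after 30 min at room temperature.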

Thyrotropin-releasing hormone receptor (Homo sapiens), sequence (P34981 whole entry, looked up): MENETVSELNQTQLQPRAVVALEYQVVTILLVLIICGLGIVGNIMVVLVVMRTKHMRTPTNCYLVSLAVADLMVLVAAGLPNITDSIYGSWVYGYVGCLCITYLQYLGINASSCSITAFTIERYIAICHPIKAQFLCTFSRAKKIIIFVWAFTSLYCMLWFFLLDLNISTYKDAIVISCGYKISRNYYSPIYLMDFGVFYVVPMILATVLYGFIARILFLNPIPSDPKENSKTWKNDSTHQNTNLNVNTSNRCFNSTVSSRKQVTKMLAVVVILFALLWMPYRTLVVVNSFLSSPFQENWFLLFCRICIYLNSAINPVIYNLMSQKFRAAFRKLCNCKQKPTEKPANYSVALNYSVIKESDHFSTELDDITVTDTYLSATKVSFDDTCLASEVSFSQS
Nuclear receptor subfamily 1 group I member 2 (Homo sapiens), sequence (O75469 whole entry, looked up): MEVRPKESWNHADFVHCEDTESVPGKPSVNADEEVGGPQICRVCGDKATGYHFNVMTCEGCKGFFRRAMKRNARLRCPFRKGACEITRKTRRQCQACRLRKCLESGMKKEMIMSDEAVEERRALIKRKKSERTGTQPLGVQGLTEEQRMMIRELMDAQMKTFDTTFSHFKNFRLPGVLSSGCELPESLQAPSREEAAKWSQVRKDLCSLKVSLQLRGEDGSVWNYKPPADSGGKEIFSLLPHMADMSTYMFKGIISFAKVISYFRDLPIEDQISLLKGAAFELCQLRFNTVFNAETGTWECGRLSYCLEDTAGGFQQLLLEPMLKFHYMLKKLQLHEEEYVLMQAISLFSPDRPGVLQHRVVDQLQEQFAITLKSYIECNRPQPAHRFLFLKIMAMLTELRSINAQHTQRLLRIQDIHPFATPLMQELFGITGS
Progesterone receptor (Homo sapiens), sequence (P06401 whole entry, looked up): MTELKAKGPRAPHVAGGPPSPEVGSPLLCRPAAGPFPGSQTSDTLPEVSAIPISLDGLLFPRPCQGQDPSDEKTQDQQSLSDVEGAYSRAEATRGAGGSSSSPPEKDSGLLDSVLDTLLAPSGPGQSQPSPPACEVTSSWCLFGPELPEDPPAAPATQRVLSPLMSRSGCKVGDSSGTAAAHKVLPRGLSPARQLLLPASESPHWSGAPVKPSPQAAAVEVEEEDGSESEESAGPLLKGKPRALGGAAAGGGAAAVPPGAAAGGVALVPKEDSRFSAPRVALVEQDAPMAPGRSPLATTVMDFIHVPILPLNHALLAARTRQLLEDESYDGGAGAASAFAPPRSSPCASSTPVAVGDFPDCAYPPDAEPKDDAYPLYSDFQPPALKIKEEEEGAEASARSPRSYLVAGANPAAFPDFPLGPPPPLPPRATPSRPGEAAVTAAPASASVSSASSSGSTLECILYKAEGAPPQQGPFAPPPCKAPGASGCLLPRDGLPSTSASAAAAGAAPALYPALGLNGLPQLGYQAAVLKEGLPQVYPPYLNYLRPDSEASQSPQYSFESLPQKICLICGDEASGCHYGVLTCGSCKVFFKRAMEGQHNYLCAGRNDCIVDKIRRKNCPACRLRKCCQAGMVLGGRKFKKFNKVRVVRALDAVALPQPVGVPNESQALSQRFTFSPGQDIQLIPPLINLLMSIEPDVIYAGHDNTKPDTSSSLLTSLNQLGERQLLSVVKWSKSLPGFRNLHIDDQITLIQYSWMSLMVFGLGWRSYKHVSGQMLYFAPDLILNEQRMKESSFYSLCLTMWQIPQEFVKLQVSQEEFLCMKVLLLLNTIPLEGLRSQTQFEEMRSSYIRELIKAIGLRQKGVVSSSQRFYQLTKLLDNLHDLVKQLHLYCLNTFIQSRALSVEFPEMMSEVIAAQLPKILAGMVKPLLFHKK
Cytochrome P450 2D6 (Homo sapiens), sequence (P10635 whole entry, looked up): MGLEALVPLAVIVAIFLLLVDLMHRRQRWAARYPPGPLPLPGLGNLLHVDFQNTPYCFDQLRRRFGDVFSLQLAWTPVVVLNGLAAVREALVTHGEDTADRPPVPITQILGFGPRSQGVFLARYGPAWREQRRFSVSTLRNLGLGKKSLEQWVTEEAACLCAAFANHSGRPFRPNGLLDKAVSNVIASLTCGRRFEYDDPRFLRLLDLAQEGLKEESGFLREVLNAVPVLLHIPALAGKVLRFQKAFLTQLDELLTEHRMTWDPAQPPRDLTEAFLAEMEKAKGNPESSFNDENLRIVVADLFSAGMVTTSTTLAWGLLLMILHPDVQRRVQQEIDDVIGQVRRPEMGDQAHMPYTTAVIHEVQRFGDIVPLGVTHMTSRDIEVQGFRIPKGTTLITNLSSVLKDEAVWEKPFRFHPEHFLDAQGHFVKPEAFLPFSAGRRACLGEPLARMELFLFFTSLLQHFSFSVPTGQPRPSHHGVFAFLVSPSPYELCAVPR
Nuclear receptor subfamily 1 group I member 2 (Rattus norvegicus), sequence (Q9R1A7 whole entry, looked up): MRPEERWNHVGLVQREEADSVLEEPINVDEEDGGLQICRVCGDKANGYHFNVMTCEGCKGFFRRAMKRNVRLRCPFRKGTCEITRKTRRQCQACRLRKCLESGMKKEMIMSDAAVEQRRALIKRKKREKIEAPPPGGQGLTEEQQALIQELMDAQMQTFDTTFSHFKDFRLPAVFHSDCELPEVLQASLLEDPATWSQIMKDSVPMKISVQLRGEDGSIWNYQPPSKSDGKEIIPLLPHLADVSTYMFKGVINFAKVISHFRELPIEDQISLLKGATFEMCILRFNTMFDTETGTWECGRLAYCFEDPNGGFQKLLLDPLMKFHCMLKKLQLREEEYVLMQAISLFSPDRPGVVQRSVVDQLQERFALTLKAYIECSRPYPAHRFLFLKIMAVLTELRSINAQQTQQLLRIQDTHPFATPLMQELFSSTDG

For the molecule `O=C(/C=C/c1ccc(O)c(O)c1)O[C@@H](C(=O)O)[C@@H](OC(=O)/C=C/c1ccc(O)c(O)c1)C(=O)O`, the Potency result in assay [1], in assay [2], in assay [3], in [4], in [5] and in [6] was “inactive” each time. Besides, the Potency result in assay [8], in assay [9] and in assay [10] was “inactive” each time. Moreover, the result in [7] was inactive. Besides, in assay [11], the Potency is 31.7 µM (active).
For `COC(=O)Nc1nc2ccc(C(=O)c3ccccc3)cc2[nH]1`, the Potency result in assay [12], in assay [4], in [5], in assay [6], in [13] and in [8] was “inactive” throughout. The Potency result in assay [9] and in assay [11] was “inactive” each time. Moreover, in assay [7], the result was inactive. Further, the Potency in assay [14] was 8.41 µM (active); in assay [10], 4.22 µM (active); in assay [15] it was 5.01 µM (active).
Turning to `O=C(O)c1cc(N=Nc2ccc([N+](=O)[O-])cc2)ccc1O`, the Potency entry in assay [1], in [4], in assay [5], in assay [6], in [16] and in assay [8] was “inactive” throughout. Moreover, the call in assay [7] was inactive. In addition, the Potency was 53.5 µM (active) in [13], 47.7 µM (active) in assay [14], 53.5 µM (active) in assay [9] and 69.7 µM (active) in assay [11].
As to `O=c1c(O)c(-c2ccc(O)cc2O)oc2cc(O)cc(O)c12`, the Potency entry in [1], in assay [3], in assay [17], in [4], in [5] and in [6] was “inactive” in each case. Moreover, the Potency entry in [16] and in assay [8] was “inactive” in each case. Besides, the molecule was classed as inactive in assay [7].
Turning to `O=S(=O)(O)c1ccccc1/C=C/c1ccc(-c2ccc(/C=C/c3ccccc3S(=O)(=O)O)cc2)cc1`, the Potency entry in [3], in [17], in [4], in assay [5], in assay [6] and in [16] was “inactive” throughout. Also, the Potency result in assay [8], in [9], in assay [10] and in [11] was “inactive” each time. Besides, the Potency in assay [18] is 44.3 µM (active). Moreover, in assay [7], the outcome was inactive.
With `CC(=O)[C@H]1CC[C@H]2[C@@H]3CCC4=CC(=O)CC[C@]4(C)[C@H]3CC[C@]12C`, the Potency result in assay [12], in [13] and in assay [9] was “inactive” each time. The Potency is 54.2 µM (active) in assay [3]; 54.2 µM (active) and 48.6 µM (active) in [14]; 15.8 µM (active) and 39.9 µM (active) in [11].
For the molecule `C=CC(=O)Nc1cc2c(Nc3ccc(F)c(Cl)c3)ncnc2cc1OCCCN1CCOCC1`, the Potency result in assay [1], in assay [3], in assay [4], in assay [5], in assay [6] and in assay [8] was “inactive” throughout. Moreover, in [7], the molecule was classed as inactive. Also, the Potency in assay [14] is 5.96 µM (active); in assay [9], 5.96 µM (active); in [10], 10.6 µM (active).
On to `CCN(CC)C(=O)c1cc(S(=O)(=O)Cc2ccccc2)c(N2CCC(c3ccccc3)CC2)cc1N(CC)CCN(C)C`, for which the Potency result in assay [12] and in [6] was “inactive” throughout. The Potency in assay [3] was 19.1 µM (active); in [13], 13.5 µM (active); in [16] it was 19.1 µM (active); in [14] it was 21.4 µM (active); in [9], 17 µM (active); in assay [10] it was 3.4 µM (active). Moreover, the Potency in assay [11] is 8.84 µM (active). Besides, the molecule was classed as inactive in [7].
`Oc1c(I)cc(Cl)c2cccnc12`: the Potency result in assay [1], in assay [3], in assay [17], in assay [4], in assay [5] and in assay [18] was “inactive” in each case. Further, the Potency result in assay [6], in [13], in assay [16] and in assay [9] was “inactive” each time. Besides, the Potency is 6.84 µM (active) and 7.5 µM (active) in [2]; 27.3 µM (active) and 29.8 µM (active) in [14]. Also, in [7], the call was inactive.
With `O=C1CCc2cc(OCCCCc3nnnn3C3CCCCC3)ccc2N1`, the Potency result in [1], in assay [4], in assay [5], in assay [6], in assay [16] and in assay [8] was “inactive” throughout. The Potency result in assay [9] and in assay [11] was “inactive” throughout. Moreover, the call in assay [7] was inactive.
As for `CNC(=O)c1ccccc1Sc1ccc2c(/C=C/c3ccccn3)n[nH]c2c1`, the Potency in [2] was 16.8 µM (active); in assay [17] it was 33.5 µM (active); in assay [14] it was 26.6 µM (active); in assay [11] it was 30.9 µM (active). Also, the Potency result in [18], in [6], in assay [16] and in assay [8] was “inactive” in each case. Besides, in [7], the molecule was called inactive.
For the molecule `Oc1cc(Cl)cc(Cl)c1Cl`, the Potency entry in assay [3] and in assay [4] was “inactive” each time.
As to `C#CC1(O)CC[C@H]2[C@@H]3CCC4=CCCC[C@@H]4[C@H]3CC[C@@]21C` (stereo partly drawn), the Potency entry in [12], in [4], in assay [18], in assay [6], in [8] and in assay [11] was “inactive” in each case. For the same molecule, the result in assay [7] was inactive. For the same molecule, the Potency in assay [14] was 61.1 µM (active) and 26.6 µM (active). The max activation in [19] is -0.183%.
